# Methyltransferases = Primary Screen for Target Class Profiling of Small Molecule Inhibitors of Methyltransferases | purified enzyme, MTase-Glo SAH luminescence; hits give low values | calls only at 40 µM | hit rate 3.9% among 25,000 | AID 1745853, 2022; call rule not given here
#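 Each enzyme was reacted with SAM and its substrate, with compounds tested once at 40 uM; SAH formed was read by MTase-Glo luminescence.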
# Calls only; . = inactive; + = active, no number; ! = a repeat was not active. This excerpt belongs to a sample that is enriched for hits.
SMILES,Methyltransferases
COc1ccc(/C=C/C(=O)O[C@@H]2[C@@H](O[C@@H]3O[C@H](CO)[C@@H](O)[C@H](O)[C@H]3O)[C@@H](O)[C@H](O[C@H]3C4C=CO[C@@H](O[C@@H]5O[C@H](CO)[C@@H](O)[C@H](O)[C@H]5O)C4[C@@]4(CO)O[C@@H]34)O[C@H]2C)cc1 (some centres undefined),.
CC1(C(=O)NC2CCCCCCC2)Cn2c(cc3occc32)C(=O)N1Cc1ccc(F)cc1 (centres undefined),.
O=C(CCCc1nnc2n3nc(-c4ccccc4)nc3c3ccccc3n12)N1CCN(c2ccccc2F)CC1,.
CCN(CC)CCCCCCNc1cc(OC)cc2c(C)ccnc12,+
COc1ccccc1CNC(=O)C1(C)Cn2c(cc3ccccc32)C(=O)N1C1CCCC1 (centres undefined),.
Cc1ccc(NC(=O)Cn2nc3n(Cc4ccc(F)cc4)c(=O)c4ccccc4n3c2=O)c(C)c1,.
COc1ccc(CCN2CCN(CCCc3ccccc3)CC2)cc1OC,.
O=C(c1cc(F)ccc1F)N1CCCCC1c1nc(-c2cnccn2)n[nH]1 (centres undefined),.
CCc1ccc(CN2C(=O)c3cc(-c4ccc(OC)cc4)nn3CC2(C)C(=O)NCc2ccccc2OC)cc1 (centres undefined),.
COc1ccccc1CCNC(=O)CNC(=O)C1(C)Cn2c(cc3ccccc32)C(=O)N1C (centres undefined),.
COc1ccc(-c2n[nH]n3c2nc(=O)c2ccc(C(=O)NCc4ccccc4F)cc23)cc1,.
Cc1c(Cl)cccc1N1C(=O)c2cc(C(C)(C)C)nn2CC1(C)C(=O)NC1CCCCC1 (centres undefined),.
CC(=O)O[C@H]1[C@@H](O)[C@H](O[C@H]2[C@@H]3C=CO[C@@H](O[C@H]4O[C@@H](CO)[C@H](O)[C@@H](O)[C@@H]4O)[C@@H]3[C@@]3(CO)O[C@@H]23)O[C@@H](C)[C@@H]1OC(=O)/C=C/c1ccccc1,.
CCCOc1ccc(CN2C(=O)c3cc4sccc4n3CC2(C)C(=O)NC2CCCC2)cc1 (centres undefined),.
CC1(C(=O)NCc2ccc(F)cc2)Cn2cnc(C(=O)Nc3ccc(F)cc3Cl)c2C(=O)N1C1CC1 (centres undefined),.
O=C(/C=C/c1ccc(O)cc1)O[C@@H]1C[C@@](O)(C(=O)O)C[C@@H](O)[C@@H]1O,.
CC1CCC(n2c3cnccc3c3cnc(Nc4ccc5c(n4)CCN(C(=O)CO)C5)nc32)CC1 (centres undefined),.
CC(=O)O[C@@H]1[C@@H](OC(C)=O)[C@H](C)O[C@@H](O[C@H]2[C@@H]3C=CO[C@@H](O[C@@H]4O[C@H](CO)[C@@H](O)[C@H](O)[C@H]4O)[C@@H]3[C@@]3(CO)O[C@@H]23)[C@@H]1OC(=O)/C=C/c1ccccc1,.
Nc1cccc(-c2cc3c(Oc4cccc(O)c4)ncnc3[nH]2)c1,+
COc1cccc(CCC(=O)N2CCC(OCC3CC3)C2)c1 (centres undefined),.
Clc1ccc(-c2csc(NN=C3CCCC3)n2)cc1,+!
CCCn1c(=O)c2ccc(C(=O)NCC(C)C)cc2n2c(=O)n(CC(=O)Nc3ccccc3F)nc12,.
COc1ccc2c(c1)C[C@H](C(=O)Nc1ccc(-c3cn[nH]c3)cc1OCCN(C)C)CO2,+
O=C(CSc1nnc2n(Cc3ccccc3)c(=O)c3ccccc3n12)Nc1cccc(F)c1,.
Cc1cc(O)c(-c2ccc([C@@H](C)CN(C)C)cc2)c2c1[nH]c(=O)c1sccc12,+
SMILES,Methyltransferases
O=C(O)c1ccc(O)c2ncc(N3CCCN(CCc4cccc5ccccc45)CC3)cc12,+
NC(=O)[C@@H]1CC[C@H](c2ccc(OCc3ccccc3F)cc2)N1,.
CCC(C)NC(=O)c1ccc2c(=O)n(C(C)C)c3nn(CC(=O)N(C)c4ccccc4)c(=O)n3c2c1 (centres undefined),.
CN1CCN(c2nc(-c3ccc(C(=O)NC4(C(=O)NCC#N)CCCCC4)cc3)cs2)CC1,.
COc1ccccc1CN1C(=O)c2ccc(-c3ccccc3)n2CC1(C)C(=O)NC1CCCCCC1 (centres undefined),.
CC(C)Cn1c(=O)c2ccccc2n2c(=O)n(Cc3cccc(Cl)c3)nc12,.
C[C@@H]1CCC2C(C)(C)[C@H](O)CC[C@]2(C)[C@@]12Cc1c(O)cc3c(c1O2)CNC3=O (some centres undefined),.
O=C(Nc1ccc([N+](=O)[O-])cc1Cl)c1cc(Cl)ccc1O,.
O=C(Nc1ccncc1)c1cc([N+](=O)[O-])ccc1Cl,.
O=C(CCc1nnc2n(CCc3ccccc3)c(=O)c3ccccc3n12)NCc1cccnc1,.
C=C[C@H]1[C@H](O[C@@H]2O[C@H](CO)[C@@H](O)[C@H](OC(=O)/C=C/c3ccc(O)c(OC)c3)[C@H]2O)OC=C2C(=O)OCC[C@]21O,+
CC(=O)O[C@@H]1[C@@H](OC(=O)/C=C/c2ccccc2)[C@@H](OC(C)=O)[C@H](O[C@H]2[C@@H]3C=CO[C@@H](O[C@@H]4O[C@H](CO)[C@@H](O)[C@H](O)[C@H]4O)[C@@H]3[C@@]3(CO)O[C@@H]23)O[C@H]1C,.
CCCC1(CCC)CCC2(CCN(CCCN(CC)CC)C2)CC1,+
CCCC1(C(=O)O)CCCN(S(=O)(=O)c2ccsc2C(=O)O)C1 (centres undefined),.
C[C@]1(O)CC[C@@H]2C(C(=O)O)=CO[C@@H](O[C@@H]3O[C@H](COC(=O)/C=C/c4ccc(O)c(O)c4)[C@@H](O)[C@H](O)[C@H]3O)[C@@H]21,.
CCOC(=O)c1cc2n(n1)CC(C)(C(=O)NC1CCCCC1)N(CCCc1ccccc1)C2=O (centres undefined),.
CC1CCC(NC(=O)C2(C)Cn3c(ccc3-c3ccccc3)C(=O)N2CC(C)c2ccccc2)CC1 (centres undefined),.
CC1(C(=O)NCc2ccccc2)Cn2nc(-c3ccccc3)cc2C(=O)N1c1ccc2c(c1)OCO2 (centres undefined),.
C=C1C(=O)O[C@@H]2C=C(COC(C)=O)CC/C=C(\CO)CC[C@@H]12,+
COc1cccc(CSc2nnc3n(C)c(=O)c4ccc(C(=O)NC5CCCCC5)cc4n23)c1,.
c1ccc2c(CCNc3ccc(Nc4ccncc4)cc3)c[nH]c2c1,+
CC(C)CNC(=O)c1ccc2c(=O)n(C(C)C)c3nn(CC(=O)N(C)c4ccccc4)c(=O)n3c2c1,.
Clc1ccc(C(Cn2ccnc2)OCc2c(Cl)cccc2Cl)c(Cl)c1 (centres undefined),+
O=C(NC1CCCC1)c1ccc2c(c1)n(Cc1cccc(F)c1)c(=O)c1ccnn12,.
CSc1cccc(N2C(=O)c3cc(-c4cccs4)nn3CC2(C)C(=O)NC2CCCCCC2)c1 (centres undefined),.
SMILES,Methyltransferases
c1ccc(N2CCN(CCc3nn[nH]n3)CC2)cc1,.
OCCN1CCN(CCCN2c3ccccc3Sc3ccc(Cl)cc32)CC1,.
COc1ccc(-c2nnc3n(Cc4ccccc4)c(=O)c4ccccc4n23)cc1OC,.
CN(C)CCCN1c2ccccc2Sc2ccc(Cl)cc21,.
O=C(CCc1ccccc1)c1c(O)c([C@@H]2O[C@H](CO)[C@@H](O)[C@H](O)[C@H]2O)c(O)c([C@@H]2O[C@H](CO)[C@@H](O)[C@H](O)[C@H]2O)c1O,+
COc1ccccc1CNC(=O)c1ccc2c(=O)n(-c3cccc(F)c3)c3nnc(C)n3c2c1,.
O=C1Nc2ccc(Cl)cc2[C@@](C#CC2CC2)(C(F)(F)F)O1,+!
O=C(CCn1ccc2cc(S(=O)(=O)N3CCCCC3)ccc21)NC1CCCC1,.
COc1ccc(-c2nnn3c2nc(N2CCOCC2)c2ccccc23)cc1,.
Cc1ncc2c(c1CNC(=O)Cc1ccsc1)CCN(C(=O)Cc1ccc(F)c(F)c1)C2,.
